Source: PubChem BioAssay AID1159580 (chemical genetic matrix, 2015)
Several values for one entry are separate records, joined by “and”; a condition that tells them apart may be missing. Equal entries are not always repeated. About 2,000 (36%) of roughly 5,500 compounds were called active. About 18% were inconclusive and are not listed. No stated cut-off is given here; in the data, active means normalized growth mostly below about 0.91 (no sharp cut-off); inconclusive means no clear call, values can overlap the other calls; inactive means mostly above about 0.92. This is one part of the list. Where a structure was tested more than once in an assay, its records may differ in their call.

Test: chemical genetic growth profiling, strain panel (AID 1159580);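 further: tested at 20 µM; growth read once vehicle control cultures reached saturation at 30 °C; 1 = growth at the plate median or of vehicle wells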
Conditions: S. cerevisiae deletion strains, growth OD

Measured: normalized growth

O=C1CCc2cc(OCCCCc3nnnn3C3CCCCC3)ccc2N1
0.998 (inactive) and 0.252 (active): locus YJR075W, strain HOC1, stronger effect = lower value
active: locus YCL061C, strain MRC1 (second series), stronger effect = lower value 0.0772
inactive: locus YAL013W, strain DEP1, stronger effect = lower value 1 | locus YAL021C, strain ccr4, stronger effect = lower value 0.996 | locus YAL026C, strain drs2, stronger effect = lower value 1.01 | locus YAL030W, strain snc1, stronger effect = lower value 0.985 | locus YAL040C, strain CLN3, stronger effect = lower value 1.01 | locus YBL061C, strain skt5, stronger effect = lower value 0.991 | locus YBR009C, strain hhf1, stronger effect = lower value 0.989 | locus YBR021W, strain FUR4, stronger effect = lower value 1.03 | locus YBR023C, strain chs3, stronger effect = lower value 1 | locus YBR171W, strain sec66, stronger effect = lower value 0.981 | locus YBR229C, strain ROT2, stronger effect = lower value 1 | locus YBR231C, strain swc5, stronger effect = lower value 0.99 | locus YBR279W, strain paf1, stronger effect = lower value 0.989 | locus YCL011C, strain gbp2, stronger effect = lower value 0.995 | locus YCL016C, strain dcc1, stronger effect = lower value 1 | locus YCL029C, strain bik1, stronger effect = lower value 0.988 | locus YCL061C, strain MRC1, stronger effect = lower value 0.988 | locus YCL069W, strain vba3, stronger effect = lower value 0.982 | locus YCR088W, strain abp1, stronger effect = lower value 0.992 | locus YDL005C, strain med2, stronger effect = lower value 0.983 | locus YDL035C, strain GPR1, stronger effect = lower value 1.01 | locus YDL040C, strain nat1, stronger effect = lower value 0.988 | locus YDL074C, strain BRE1, stronger effect = lower value 1.03 | locus YDL101C, strain DUN1, stronger effect = lower value 1 | locus YDL134C, strain PPH21, stronger effect = lower value 1.01 | locus YDL185W, strain tfp1, stronger effect = lower value 0.993 | locus YDL192W, strain arf1, stronger effect = lower value 0.971 | locus YDR001C, strain nth1, stronger effect = lower value 0.998 | locus YDR069C, strain doa4, stronger effect = lower value 0.987 | locus YDR101C, strain arx1, stronger effect = lower value 0.977 | locus YDR137W, strain rgp1, stronger effect = lower value 0.894 | locus YDR150W, strain NUM1, stronger effect = lower value 1.01 | locus YDR159W, strain sac3, stronger effect = lower value 0.978 | locus YDR162C, strain NBP2, stronger effect = lower value 1.02 | locus YDR195W, strain ref2 0.958 | locus YDR297W, strain sur2, stronger effect = lower value 0.995 | locus YDR318W, strain mcm21, stronger effect = lower value 1 | locus YDR334W, strain swr1, stronger effect = lower value 0.999 | locus YDR335W, strain msn5, stronger effect = lower value 0.981 | locus YDR388W, stronger effect = lower value 0.99 | locus YDR392W, strain spt3, stronger effect = lower value 0.984 | locus YDR502C, strain sam2, stronger effect = lower value 1.02 | locus YEL003W, strain gim4, stronger effect = lower value 1 | locus YEL037C, strain rad23, stronger effect = lower value 0.999 | locus YEL061C, strain CIN8 (second series), stronger effect = lower value 0.998 | locus YEL061C, strain CIN8, stronger effect = lower value 1 | locus YER002W, strain NOP16, stronger effect = lower value 1.01 | locus YER015W, strain faa2, stronger effect = lower value 0.997 | locus YER016W, strain bim1, stronger effect = lower value 0.993 | locus YER110C, stronger effect = lower value 0.993 | locus YER111C, strain swi4, stronger effect = lower value 0.979 | locus YER155C, strain BEM2 (second series), stronger effect = lower value 0.965 | locus YER155C, strain BEM2, stronger effect = lower value 1.02 | locus YER167W, strain BCK2, stronger effect = lower value 1 | locus YFR010W, strain ubp6, stronger effect = lower value 0.991 | locus YGL078C, strain dbp3, stronger effect = lower value 1 | locus YGL086W, strain mad1, stronger effect = lower value 1 | locus YGL167C, strain pmr1, stronger effect = lower value 0.986 | locus YGL173C, strain kem1, stronger effect = lower value 0.986 | locus YGL227W, strain vid30, stronger effect = lower value 0.985 | locus YGL240W, strain doc1, stronger effect = lower value 0.959 | locus YGL248W, strain PDE1, stronger effect = lower value 1 | locus YGL253W, strain hxk2, stronger effect = lower value 1 | locus YGR078C, strain PAC10, stronger effect = lower value 1.02 | locus YGR135W, strain pre9, stronger effect = lower value 0.997 | locus YGR229C, strain SMI1, stronger effect = lower value 1.01 | locus YGR252W, strain gcn5, stronger effect = lower value 0.956 | locus YHR013C, strain ard1, stronger effect = lower value 0.99 | locus YHR027C, strain rpn1, stronger effect = lower value 0.998 | locus YHR030C, strain SLT2, stronger effect = lower value 1 and 0.979 | locus YHR079C, strain IRE1 (second series), stronger effect = lower value 0.995 | locus YHR079C, strain IRE1, stronger effect = lower value 0.986 | locus YHR094C, strain hxt1, stronger effect = lower value 0.993 | locus YHR129C, strain ARP1, stronger effect = lower value 1 | locus YHR142W, strain chs7, stronger effect = lower value 1 | locus YHR200W, strain rpn10, stronger effect = lower value 0.995 | locus YIL066C, strain RNR3, stronger effect = lower value 1.01 | locus YIL073C, strain SPO22, stronger effect = lower value 0.989 | locus YIL125W, strain kgd1, stronger effect = lower value 1.01 | locus YIR030C, strain dcg1, stronger effect = lower value 0.998 | locus YJL092W, strain hpr5, stronger effect = lower value 0.996 | locus YJL095W, strain BCK1 (second series), stronger effect = lower value 0.984 | locus YJL095W, strain BCK1, stronger effect = lower value 1.01 and 0.989 | locus YJL115W, strain asf1, stronger effect = lower value 0.999 | locus YJL129C, strain trk1, stronger effect = lower value 0.973 | locus YJL134W, strain LCB3, stronger effect = lower value 1 | locus YJL154C, strain vps35, stronger effect = lower value 0.993 | locus YJL164C, strain tpk1, stronger effect = lower value 1 | locus YJL166W, strain qcr8, stronger effect = lower value 0.979 | locus YJL168C, strain set2, stronger effect = lower value 0.992 | locus YJL187C, strain SWE1 (second series), stronger effect = lower value 1.01 | locus YJR043C, strain POL32, stronger effect = lower value 1.01 | locus YJR066W, strain TOR1, stronger effect = lower value 0.942
